For 10 compounds, z-score and composite z-score results are on record in PubChem BioAssay.

The nature of experiment [1]: resazurin metabolic signal in HepG2 cells – cell-based, resazurin fluorescence, 24 h, PK04 Diversity Set, profiling panel (AID 1172). Further: test concentration not given here. Conditions: HepG2 viability, higher = more signal. A general note: The colour change of resazurin is a common sign of viable cells or microbes.
Experiment [2] in a line: budding yeast growth changes without added modifier – OD600, strain BY4716, 24 h, basal condition, primary screen (AID 1173). Conditions: S. cerevisiae BY4716 growth, OD600, 24 h; higher = more signal, called active from +8 up or from −8 down.
Experiment [3] can be described thus: viability profiling in MM1S myeloma cells – cell-based, resazurin fluorescence, basal, 24 h, PK04 Diversity Set, profiling panel (AID 1174).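 Further: MM1S multiple myeloma cell line; test concentration not given here.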 Conditions: higher = more signal, called active from +8 up or from −8 down.
Experiment [4] has as its target Dihydroorotate dehydrogenase (quinone), mitochondrial (Plasmodium falciparum (isolate 3D7)) (UniProt Q08210). Description: inhibition of P. falciparum DHODH – biochemical, C-terminal His tag, absorbance 600 nm, primary screen (AID 1175).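 Further: recombinant parasite enzyme with a five histidine tag at its C terminus; test concentration not given here.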 The note with it: PfDHODH enzyme, DCIP absorbance 600 nm; higher = more signal, called active from +8 up or from −8 down.
Experiment [5] can be described thus: inhibition of PAO1 biofilm formation – strain PAO1, LB-PBS medium, absorbance 600 nm, primary screen (AID 1176). Further: test concentration not given here. The note with it: P. aeruginosa PAO1 growth/biofilm, A600, 12 h; higher = more signal.
Experiment [6] in a line: growth modulation of vineyard yeast isolate – strain RM11-1a, OD600, basal, 24 h, primary screen (AID 1177).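 Further: cultures grown under basal conditions with no added stressor; test concentration not given here.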 The note with it: S. cerevisiae RM11-1a growth, OD600, 24 h; higher = more signal, called active from +8 up or from −8 down.
The nature of experiment [7]: growth of efflux-deficient E. coli DRC39 – strain DRC39, OD650, 24 h, E. coli filamentation inducers, primary screen (AID 1178).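 Further: growth measured as culture turbidity by optical density at 650 nm; test concentration not given here.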 The note with it: E. coli DRC39 acrAB, higher = more signal, called active from +8 up or from −8 down.
Experiment [8] in a line: growth of efflux-deficient E. coli DRC39 – strain DRC39, OD650, 48 h, E. coli filamentation inducers, primary screen (AID 1179).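 Further: screen aims at cell division blockers that make cells filament.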 The note with it: E. coli DRC39 delta-acrAB growth, higher = more signal, called active from +8 up or from −8 down.
The nature of experiment [9]: viability profiling in RPMI8226 myeloma cells – cell-based, resazurin fluorescence, basal, 24 h, PK04 Diversity Set, profiling panel (AID 1180).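 Further: RPMI8826 multiple myeloma cell line at 5000 cells per well; test concentration not given here.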 Conditions: higher = more signal.
Experiment [10] concerns the target E3 ubiquitin-protein ligase XIAP (Homo sapiens) (UniProt P98170). Description: small molecules binding XIAP protein – biophysical, small-molecule microarray, fluorescence 635 nm, primary screen (AID 1181).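 Further: score merges 667 nm emission and signal to noise over triplicate slides.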 Conditions: higher = more signal.

Molecules are shown by their SMILES. Calls of active or inactive are those of the source. Unless noted, how the calls were made is not given here.

Dihydroorotate dehydrogenase (quinone), mitochondrial (Plasmodium falciparum (isolate 3D7)), sequence (Q08210 whole entry, looked up): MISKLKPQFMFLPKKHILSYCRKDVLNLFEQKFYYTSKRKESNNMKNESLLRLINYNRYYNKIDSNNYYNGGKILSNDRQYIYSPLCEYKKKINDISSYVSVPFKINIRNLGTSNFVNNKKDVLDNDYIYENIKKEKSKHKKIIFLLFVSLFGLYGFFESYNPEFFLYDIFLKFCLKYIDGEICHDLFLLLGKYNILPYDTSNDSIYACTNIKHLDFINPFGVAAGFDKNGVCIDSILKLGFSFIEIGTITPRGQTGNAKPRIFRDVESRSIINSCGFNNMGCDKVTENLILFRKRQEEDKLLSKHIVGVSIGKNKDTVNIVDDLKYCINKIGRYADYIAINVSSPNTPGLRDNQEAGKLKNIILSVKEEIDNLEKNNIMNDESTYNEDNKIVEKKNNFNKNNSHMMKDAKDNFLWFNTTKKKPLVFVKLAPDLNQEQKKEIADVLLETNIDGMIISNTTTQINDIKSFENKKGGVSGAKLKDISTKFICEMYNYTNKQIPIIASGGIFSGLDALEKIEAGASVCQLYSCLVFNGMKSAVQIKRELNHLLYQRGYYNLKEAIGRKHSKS
E3 ubiquitin-protein ligase XIAP (Homo sapiens), sequence (P98170 whole entry, looked up): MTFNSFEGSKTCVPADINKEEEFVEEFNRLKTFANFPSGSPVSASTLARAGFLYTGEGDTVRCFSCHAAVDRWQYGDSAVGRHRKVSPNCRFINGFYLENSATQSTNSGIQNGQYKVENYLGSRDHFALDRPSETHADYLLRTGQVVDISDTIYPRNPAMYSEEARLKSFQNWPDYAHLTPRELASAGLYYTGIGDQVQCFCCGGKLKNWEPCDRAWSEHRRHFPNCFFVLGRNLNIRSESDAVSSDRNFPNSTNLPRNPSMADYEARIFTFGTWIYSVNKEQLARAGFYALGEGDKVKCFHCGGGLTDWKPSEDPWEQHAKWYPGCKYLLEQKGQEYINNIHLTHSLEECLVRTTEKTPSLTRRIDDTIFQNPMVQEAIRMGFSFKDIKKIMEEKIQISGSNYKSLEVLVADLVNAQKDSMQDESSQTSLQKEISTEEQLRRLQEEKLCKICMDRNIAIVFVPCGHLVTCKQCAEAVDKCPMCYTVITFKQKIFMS

Consider `CCOC(=O)C[C@H]1[C@H](OC(=O)c2cc3ccccc3oc2=O)[C@@H](NC(=O)Cc2ccc(OC)cc2)c2cc(OCCCO)ccc2N1C(=O)c1ccccc1`, for which the z-score in [1] was -1.1; in [2] it was -2.06 (inactive); in experiment [3], -0.218 (inactive); in experiment [5], -0.329 (inactive); in experiment [6], 0.0296 (inactive); in [7], -0.682 (inactive). Also, the z-score is -0.784 (inactive) in experiment [8] and -1.22 in [9]. Also, the composite z-score in experiment [4] is -2.42 (inactive); in experiment [10] it was 0.0997.
Take `O=C1OCCC=C[C@H]2OC34C=CCN(CCN5CCOCC5)C(=O)[C@H]3N(CCCCCCO)C(=O)[C@@H]4C12` (stereo not given in full): the z-score in experiment [1] is 0.24; in [2], 0.039 (inactive); in [3], -0.0328 (inactive); in experiment [5], -0.373 (inactive); in experiment [6] it was 0.626 (inactive); in experiment [7], 1.14 (inactive). For the same compound, the z-score in experiment [8] is 1.43 (inactive); in experiment [9], 0.22. The composite z-score in [4] is 0.369 (inactive); in experiment [10], 0.464.
For `O=C1C2C=CC(C(O)c3ccc(F)cc3)N(Nc3ccccc3F)C2C(=O)N1c1ccccc1` (stereo not given), the z-score in [1] was -0.395; in experiment [2], -1.9 (inactive); in experiment [3], -0.63 (inactive); in [5], 0.599 (inactive); in experiment [6] it was 0.0815 (inactive); in experiment [7] it was -0.554 (inactive). Further, the z-score in experiment [8] is -0.184 (inactive); in experiment [9], -0.292. In addition, the results for the composite z-score in experiment [4] and in experiment [10] were 0.306 (inactive) and 0.0029, respectively.
Consider `CCOC(=O)[C@H]1C/C=C/C[C@H](C(=O)OCC)C(=O)O[C@H]2[C@@H](OC)O[C@H](CO)[C@@H](OC(=O)Nc3ccc(C#N)cc3)[C@@H]2OC1=O`, for which the z-score in experiment [1] was -4.61; in experiment [2], 0.516 (inactive); in [3], -8.87 (active); in experiment [5], 1.94 (inactive); in experiment [6], -0.166 (inactive); in experiment [7] it was 1.1 (inactive). Besides, the results for the z-score in [8] and in experiment [9] were 1.58 (inactive) and -7.15, respectively. Further, the results for the composite z-score in [4] and in experiment [10] were -1.26 (inactive) and 0.122, respectively.
On to `CC(=O)n1cc(C(O)C2C=CC3C(=O)N(C)C(=O)C3N2Nc2ccccc2)c2ccccc21` (stereo not given), for which the z-score in [1] was 0.362; in experiment [2], 0.125 (inactive); in experiment [3], -1.2 (inactive); in experiment [5], 1.07 (inactive); in experiment [6], 0.135 (inactive); in experiment [7], -0.321 (inactive). Also, the z-score in experiment [8] is -0.306 (inactive); in experiment [9], -1.11. The composite z-score was 0.0365 (inactive) in [4] and 0.229 in experiment [10].
For `CCCC[C@H]1OB(O)C[C@H]2C1=C(COc1ccccc1)C[C@H]1C(=O)N(C)C(=O)[C@H]12`, the z-score in experiment [1] is -0.0384; in [2], -2.57 (inactive); in experiment [3], -0.508 (inactive); in experiment [5], -0.0946 (inactive); in experiment [6], -0.798 (inactive); in experiment [7], -0.121 (inactive). Besides, the z-score is -0.316 (inactive) in experiment [8] and -0.59 in [9]. The composite z-score in experiment [4] was -0.514 (inactive); in experiment [10], -0.031.
With `COCCCNC(=O)[C@@]1(Cc2ccccc2)N=C(c2ccc(OCCCO)cc2)O[C@H]1c1ccccc1`, the z-score in experiment [1] is 0.625; in [2], -1.05 (inactive); in experiment [3] it was -0.0938 (inactive); in experiment [5] it was 0.19 (inactive); in experiment [6] it was -0.82 (inactive); in experiment [7] it was 0.385 (inactive). For the same compound, the z-score was -0.456 (inactive) in experiment [8] and 0.297 in experiment [9]. Further, the composite z-score in [4] was 0.282 (inactive); in [10] it was -0.0376.
As to `COc1ccc(C(O)C2C=CC3C(=O)NC(=O)C3N2Nc2ccccn2)cc1` (stereo not given), the z-score in experiment [1] is -0.396; in experiment [2], 0.0843 (inactive); in [3], -0.285 (inactive); in [5] it was 0.366 (inactive); in experiment [6], 0.31 (inactive); in experiment [7], -0.276 (inactive). Further, the values for the z-score in [8] and in experiment [9] were -0.401 (inactive) and -0.721, respectively. The composite z-score was 0.91 (inactive) in experiment [4] and -0.893 in experiment [10].
Regarding `C=CCOC(=O)[C@H]1[C@@H]2C(=O)O[C@@H](c3ccccc3)[C@@H](c3ccccc3)N2[C@@H](c2ccc(OCCOC(=O)[C@H]3C[C@H]4C(=O)N5CCC[C@H]5C(=O)N4[C@H]3c3ccc(O)cc3)cc2)[C@]12C(=O)Nc1ccc(I)cc12`, the z-score in experiment [1] was -0.495; in experiment [2], -1.03 (inactive); in experiment [3] it was -0.941 (inactive); in experiment [5] it was 2.43 (inactive); in experiment [6], -0.632 (inactive); in [7] it was -0.651 (inactive). Besides, the z-score in experiment [8] was -1.05 (inactive); in experiment [9] it was -0.215. The results for the composite z-score in experiment [4] and in experiment [10] were -1.73 (inactive) and 2.8, respectively.
On to `O=C1[C@H]2C=C(Br)[C@H](C[C@@H]2c2ccccc2)[C@@]12CO2`, for which the z-score in [1] was -0.25; in experiment [2], -7.98 (inactive); in experiment [3] it was -0.727 (inactive); in [5], -0.14 (inactive); in [6], -0.13 (inactive); in experiment [7], -1.29 (inactive). In addition, the z-score in [8] was -1.58 (inactive); in experiment [9], -0.579. For the same compound, the composite z-score in experiment [4] was 0.402 (inactive); in experiment [10] it was -0.228.
